TGFb inhibitor: qHTS for Inhibitors of TGF-b | HepG2 CAGA-GFP TGF-b/SMAD3 reporter, GFP fluorescence, 18 h; TGF-beta stimulated, 500 pg/mL final | Potency, µM (top dose mostly 46.1 µM), inactives show at the top dose activity, negative = inhibition, hits mostly inhibitors | 1.2% of 410,000 active; further: on the % scale 0 is the no-effect control and ±100 the full control effect; nearly all actives have a fitted effect of over 65% in size
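Read-out: total well GFP (ex488/em500-530) summed from mean per-cell fluorescence. Cells: HEPG2 CAGA-GFP, 1% FBS DMEM, 18 h at 37 degrees C with 500 pg/mL final TGF-beta. Unstimulated wells served as the full-inhibition control; stimulated DMSO wells = 0%.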
GLP-1R agonist: qHTS of GLP-1 Receptor Agonists. Glucagon-like peptide 1 receptor (Homo sapiens), P43220. HEK293 GLP-1R CRE-luciferase, luminescence, 4-6 h; cells express a hypersensitive GLP-1R form. Potency, µM (doses to about 45.6 µM), without a hit: at the top dose activation, hits mostly activators. 0.007% of 380,000 active. AID 624172, 2012; further: % of control where 0% means no effect
Target sequence (P43220 whole entry, looked up): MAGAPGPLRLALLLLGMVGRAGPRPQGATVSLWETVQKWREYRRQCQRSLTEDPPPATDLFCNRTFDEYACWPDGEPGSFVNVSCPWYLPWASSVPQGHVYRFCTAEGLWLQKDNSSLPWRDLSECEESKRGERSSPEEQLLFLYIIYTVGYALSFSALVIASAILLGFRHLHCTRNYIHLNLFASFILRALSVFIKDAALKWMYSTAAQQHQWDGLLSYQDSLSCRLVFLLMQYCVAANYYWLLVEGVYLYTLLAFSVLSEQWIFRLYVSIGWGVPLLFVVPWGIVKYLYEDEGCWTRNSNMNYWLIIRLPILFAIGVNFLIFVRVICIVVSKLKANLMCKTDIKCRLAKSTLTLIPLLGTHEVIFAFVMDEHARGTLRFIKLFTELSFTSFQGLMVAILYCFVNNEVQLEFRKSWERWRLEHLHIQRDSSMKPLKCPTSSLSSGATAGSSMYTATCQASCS
HepG2 tox: qHTS for Inhibitors of TGF-b: Cytotox Counterscreen; HepG2 CAGA-GFP viability, ATP luminescence, 18 h; 0.76% of 410,000 active; AID 588856, 2011; Potency, µM (doses to about 46.1 µM), for inactives: top-dose activity change, negative = cytotoxicity, most hits filed as cytotoxic
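HepG2 CAGA-GFP cells (1000/well, DMEM with 1% FBS) received compound, then TGF-beta at 500 pg/mL final, and were incubated 18 hours at 37 degrees C. Viability was read by CellTiter-Glo luminescence. Media-only wells were set as complete cell-killing and DMSO as no toxicity.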
GLP-1R inv ag: qHTS of GLP-1 Receptor Inverse Agonists (Inhibition Mode) | Glucagon-like peptide 1 receptor (Homo sapiens), P43220 | HEK293 GLP-1R CRE-luciferase, luminescence, 24 h; GLP-1R form is constitutively active | Potency, µM (series often up to 38.3 µM), inactives show at the top dose activity change, negative = inhibition, hits mostly inhibitors | 1.6% of 410,000 active; further: on the % scale 0 is the no-effect control and ±100 the full control effect; nearly all actives have a fitted effect of over 55% in size
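Cells are plated, allowed 12 hours at 37 deg C, then treated with compounds for 24 hr before luciferase detection reagent is added and luminescence is read after 12 min at room temperature. The HEK293 line carries constitutively active GLP-1R with a cAMP-responsive reporter.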
ATXN2 expr inh: Primary qHTS for Inhibitors of ATXN expression; HEK-293 ATXN2-luciferase reporter, luminescence, 24 h; Potency, µM (highest dose often 57 µM), for the others: at the top dose activity change, negative = inhibition, usual class: inhibitors; 0.72% of 360,000 active; AID 1745845, 2022; further: on the % scale 0 is the no-effect control and ±100 the full control effect; nearly all actives have a fitted effect of over 55% in size
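qHTS (up to 57 uM final) was run with 24 h compound exposure of reporter cells at 37 °C. Each well was multiplexed: SteadyGlo luminescence measured ATXN2-luciferase expression after a fluorogenic Gly-Phe-AFC viability readout (25 uM final).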
ATXN viability: Viability Counterscreen for Primary qHTS for Inhibitors of ATXN expression | S2 cells (HEK-293 line with an ATXN2-luciferase reporter) viability, CellTiter-Fluor protease fluorescence, 24 h | Potency, µM (doses to about 56.7 µM), hits mostly cytotoxic | 0.49% of 400,000 active; further: nearly all actives have a fitted effect of over 40% in size
* = called active by the depositor; i = inactive; ? = inconclusive; nt = not tested or not shown; [ ] = dose if it differs, or a comment. Most compounds without a hit are left out; they make up all but 3.7% or so of the library. The call rests on the fitted dose curve; in most records, active means well fitted curve in the direction sought with a large enough effect; inconclusive means small, poorly fitted or top-dose-only effect, or another doubt; inactive means no such curve, though single readings can be large; an effect the other way counts as inactive or inconclusive. Potency means the concentration at half of the fitted maximal effect.

SMILES | TGFb inhibitor | GLP-1R agonist | HepG2 tox | GLP-1R inv ag | ATXN2 expr inh | ATXN viability
COc1ccccc1C(=O)Nc1cccc(OCc2cc(=O)n3ccccc3n2)c1 | ? | nt | -3% | 3% | nt | nt
Cc1onc(-c2ccccc2Cl)c1C(=O)N1CCN(c2cccc(Cl)c2)CC1 | -6% | 3% | 12% | 1µM* | -15% | ?
O=C(N/N=C\c1c(O)ccc2ccccc12)c1ccc(Cn2cccn2)o1 | 49% | -1% | -26% | -35% | 3.5µM* | i
O=[N+]([O-])c1ccc(Nc2nc(NCCN3CCOCC3)nc(Nc3ccc(I)cc3)n2)cc1 | 6% | nt | -44% | nt | nt | nt
Cc1cc(C(C)(C)C)cc(C)c1S(=O)(=O)N1CC(=O)Nc2ccccc21 | ? | 6% | 13µM* | ? | -17% | i
O=C(NCCN1C(=O)S/C(=C\c2ccc(Cl)c(Cl)c2)C1=O)c1cnccn1 | 18% | 7% | 4% | -8% | 2% | i
Cc1nc2c(sc3nc(N4CCOCC4)c4c(c32)CC(C)(C)OC4)c(-c2ccc(Cl)cc2)c1C(=O)O | ? | 11% | 8% | 4.5µM* | nt | i
CCOC(=O)c1cnc(-n2nc(C)cc2C)nc1NC1CCCCC1 | ? | 0% | -34% | 1.3µM* | -11% | i
CC#CCn1c(N2CCC[C@@H](N)C2)nc2c1c(=O)n(Cc1nc(C)c3ccccc3n1)c(=O)n2C | nt | nt | nt | nt | -19% | nt
CCc1ccc2oc(-c3ccc(C)c(NC(=O)COc4ccc(Cl)cc4)c3)nc2c1 | -1% | nt | -1% | nt | nt | nt
CCOC(=O)C1CCN(Cc2ccc(O)c3ncccc23)CC1 | ? | -7% | 7.9µM* | ? | -37% | ?
Oc1ccccc1-c1nc2ccccc2nc1-c1ccccc1 | -1% | 24% | -1% | 11µM* | 5% | i
Cc1cc(C)c2nc(N3CCCC(C(=O)NCc4cccc(Cl)c4)C3)sc2c1 (stereo not given) | 3% | nt | 24% | 21% | nt | nt
CCc1cccc2c1Sc1ccccc1CC2N1CCNCC1 (stereo not given) | ? | 4% | -134% | 8.9µM* | nt | nt
COc1cc(Cl)c(C)cc1NC(=O)Cn1ncc2c(=O)oc3ccccc3c21 | -4% | -1% | 5% | -7% | 2% | i
CCCC[C@H]1CCCO[C@@](C(=O)NCc2ccccn2)(C(F)(F)F)C1 | -23% | nt | -14% | nt | nt | nt
CCOCCOc1cc(NCc2ccccc2)c2ncn(C(C)C)c2c1 | ? | 7% | -111% | ? | ? | ?
CC(C)CCNC(=O)C(c1ccco1)N(Cc1ccc(F)cc1)C(=O)c1snc(C(N)=O)c1N (stereo not given) | -22% | -3% | -20% | 3.5µM* | 1% | i
CCN(c1ccccc1)S(=O)(=O)c1ccc2[nH]cc(C(=O)NC3CCCCC3)c(=O)c2c1 | 7.9µM* | -3% | -101% | ? | ? | ?
COc1ccc(CCNC(c2ccc(F)cc2)c2nnc(-c3ccccc3Cl)o2)cc1OC (stereo not given) | 18µM* | nt | -20% | ? | -33% | ?
CC1(C(=O)OCC(=O)N2c3ccccc3Sc3ccccc32)CC1(Cl)Cl (stereo not given) | -13% | 5% | -1% | 11µM* | nt | i
CC(=O)Nc1ccc(/C=C/c2ccnc3ccccc23)cc1[N+](=O)[O-] | 13% | nt | -19% | nt | nt | nt
CCOC(=O)C=C[C@H](C[C@@H]1CCNC1=O)NC(=O)[C@@H](CC(=O)[C@@H](NC(=O)c1cc(C)on1)C(C)C)Cc1ccc(F)cc1 | nt | nt | nt | nt | 13% | nt
COc1ccc(C)cc1NC(=O)CSc1nc(=O)n(Cc2cccnc2)c2c1CCC2 | -23% | nt | -14% | 12% | -7% | i
CCOCCCNCc1ccc(OC)cc1 | 3% | 0% | 0% | -15% | 3% | i
SMILES | TGFb inhibitor | GLP-1R agonist | HepG2 tox | GLP-1R inv ag | ATXN2 expr inh | ATXN viability
COc1ccc(-c2ccc(N3C(c4cc(OC)cc(OC)c4)=Cc4ccc(OC)cc4C3CC(C)=O)cc2)cc1 (stereo not given) | nt | 3% | nt | -2% | -23% | ?
CC(NC(=O)C1CCCN1S(=O)(=O)c1ccc2c(c1)n(C)c(=O)c(=O)n2C)c1ccccc1 (stereo not given) | -2% | 5% | -29% | 1% | -1% | i
COC(=O)c1cc2oc3ccccc3c2n1Cc1ccccn1 | 3% | 13% | -8% | 4.5µM* | 8% | i
Cc1nn2c(=O)cc(COC(=O)c3ccc(NC(=O)c4cccc(Br)c4)cc3)nc2s1 | -1% | nt | -31% | -1% | nt | nt
COC(=O)C1=C[C@@H](C(=O)OC)C2C3=C(C(=O)[C@]2(C)NC(=O)c2ccccc2)[C@H](C)n2c(=O)n(-c4ccccc4)c(=O)n2[C@@H]3C1 (stereo not given in full) | -9% | nt | -11% | nt | nt | nt
CN(C)c1ccc(C=c2c3ccccc3n3c2cc(-c2ccc(Cl)cc2)[n+]3C)cc1 | ? | -5% | -61% | ? | ? | 11µM*
Cc1ccc(C(=O)CC2(O)C(=O)N(CCc3ccccc3)c3ccc(Cl)cc32)cc1 (stereo not given) | 18µM* | -6% | 11µM* | ? | ? | ?
CC(C)(CNC(=O)c1cnn(-c2ncc3c(n2)-c2ccccc2CCC3)c1C1CC1)N1CCOCC1 | nt | nt | nt | nt | nt | i
COC(=O)/C=C1\NC(=O)C(C)S1 (stereo not given) | 0.56µM* | 3% | -24% | -8% | -38% | ?
Oc1cccc(C2c3[nH]c4ccccc4c3CCN2Cc2ccoc2)c1 (stereo not given) | ? | -1% | -27% | ? | -16% | i
NC(N)=N/N=C/c1ccc(Cl)c(Cl)c1 | ? | -4% | 13µM* | ? | ? | i
CN=c1scc(-c2ccccc2F)n1/N=C/c1ccc(O)c(O)c1O | ? | -15% | 6% | -12% | 34% | i
CCc1ccccc1N(C)C | ? | nt | 1% | nt | nt | nt
OC1(c2ccc3c(c2)CN(Cc2ccccn2)CCO3)CCN(c2ccccc2F)CC1 | nt | nt | nt | nt | nt | i
COc1cc(/C=N/Nc2ccccc2)ccc1O | 3% | 12% | -6% | 2.5µM* | 5% | i
CCCCn1cnc2c(c(-c3ccccc3)c(-c3ccccc3)n2Cc2ccco2)c1=N | -10% | 0% | 3% | ? | -17% | ?
CC1=C(C)C(=O)C(C(CCCCCC(=O)O)c2ccccc2)=C(C)C1=O (stereo not given) | nt | 4% | nt | nt | -8% | i
COc1ccc(CNc2nc3ccccc3n2Cc2ccc(Cl)cc2)cc1OC | 14µM* | 8% | -36% | ? | -26% | i
O=C(CSc1nccc(=O)[nH]1)Nc1cc(C(F)(F)F)ccc1N1CCOCC1 | -14% | 13% | -1% | 25% | 7% | i
O=C1c2cccc3c([N+](=O)[O-])ccc(c23)C(=O)N1c1ccccn1 | 0% | -19% | -104% | ? | 14µM* | nt
CCOC(=O)C1CCN(Cc2ccccc2C(F)(F)F)CC1 | -8% | 8% | 3% | 7% | -11% | i
